Source: PubChem BioAssay
Calls of active or inactive are those of the source.

How the values were obtained:
[1] = binders of probe aFSTL3 on microarray, primary screen, stem cell growth factor project, biochemical, small-molecule microarray, fluorescence 635/667 (AID 1064); settings: higher = more signal;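 further: measures binding of the biotinylated anti-FSTL3 antibody to printed compounds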
[2] = binders from COS7 lysate, DM2A8 probe, primary screen, torsin A project, cell lysate, small-molecule microarray, fluorescence 635/667 (AID 1065); settings: higher = more signal, COS7 lysate expressing mutant human TOR1A
[3] = binders of probe aFGF2 on microarray, primary screen, stem cell growth factor project, biochemical, small-molecule microarray, fluorescence 635/667 (AID 1067); settings: higher = more signal;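 further: measures binding of biotinylated aFGF2 protein to printed compounds on slides; z-score merges feature fluorescence and signal-to-noise across triplicate slides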
[4] = binders of probe aFGF10 on microarray, primary screen, stem cell growth factor project, biochemical, small-molecule microarray, fluorescence 635/667 (AID 1071); settings: higher = more signal;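 further: score merges 667 nm spot intensity and signal to noise from triplicate slides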
[5] = molecular target: Neurogenic locus notch homolog protein 2 (Homo sapiens) (UniProt Q04721); test: Notch2 binders on small-molecule microarrays, primary screen, biochemical, small-molecule microarray, 635 nm fluorescence, stem cell growth factors (AID 1073); settings: Notch2 binding, higher = more signal
[6] = molecular target: Pro-neuregulin-1, membrane-bound isoform (Homo sapiens) (UniProt Q02297); test: NRG1 binders on small-molecule microarrays, primary screen, psychiatric disease protein project, biochemical, small-molecule microarray, fluorescence 635/667 (AID 1075); settings: NRG1 binding, 635 nm fluorescence, higher = more signal;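 further: score combines 667 nm spot fluorescence with signal to noise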
[7] = tested on: Neuregulin-1 EGF-like domain; test: binders of neuregulin-1 EGF-like domain, primary screen, biochemical, small-molecule microarray, 635 nm fluorescence (AID 1081); settings: small-molecule microarray binding, higher = more signal;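 further: binding of the protein to compounds printed on small-molecule microarray slides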
[8] = FRG1 promoter luciferase signal modulators, primary screen, FRG1 inhibition for FSHD, cell-based, C2C12 myotubes, firefly/Renilla luciferase, luminescence (AID 1084); settings: higher = more signal, called active from +8 up or from −8 down
[9] = binders of probe aFST on microarray, primary screen, stem cell growth factor project, biochemical, small-molecule microarray, fluorescence 635/667 (AID 1086); settings: higher = more signal;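 further: score merges 667 nm fluorescence with signal-to-noise of each printed compound spot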
[10] = binders of probe aHhip on microarray, primary screen, stem cell growth factor project, biochemical, small-molecule microarray, fluorescence 635/667 (AID 1087); settings: higher = more signal;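 further: score merges spot fluorescence at 667nm with spot signal to noise ratio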
[11] = tested on: PRMT1 (protein arginine N-methyltransferase 1); test: PRMT1 binders on small-molecule microarrays, primary screen, biochemical, small-molecule microarray, 635 nm fluorescence (AID 1088); settings: small-molecule microarray binding, higher = more signal;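 further: binding of Prmt1 protein to compounds spotted on small-molecule microarray slides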
[12] = yeast growth modulation, basal conditions, primary screen, YJM789 clinical isolate, OD600, 24 h (AID 1089);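 further: growth of clinical yeast isolate S. cerevisiae YJM 789 seeded 1000 cells per well; test concentration not given here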; settings: S. cerevisiae YJM789 growth, higher = more signal, called active from +8 up or from −8 down
[13] = fission yeast growth modulation, primary screen, strain 972, OD600, 24 h, no modulator (AID 1090);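 further: basal condition with compound alone and no growth modifier present; test concentration not given here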; settings: S. pombe 972 growth, higher = more signal, called active from +8 up or from −8 down
[14] = S. cerevisiae growth modulation with rapamycin, primary screen, strain BY4716, OD600, 96 h (AID 1091); settings: higher = more signal, called active from +8 up or from −8 down; further: test concentration not given here
[15] = molecular target: Torsin-1A-interacting protein 2 (Homo sapiens) (UniProt Q8NFQ8); test: LULL1 binders on small-molecule microarray, primary screen, cell lysate, human LULL1 lysate, 635/667 nm fluorescence (AID 1092); settings: hLULL1 lysate binding, 635 nm fluorescence, higher = more signal;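 further: probe is lysate of COS7 cells overexpressing human LULL1; score merges per-feature 667 nm fluorescence with signal-to-noise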
[16] = E. coli growth modulation, two-sided OD650, primary screen, E. coli filamentation project, strain DRC41, 24 h (AID 1093); settings: OD650, 24 h, higher = more signal, called active from +8 up or from −8 down;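 further: MC1000 strain lacking acrAB efflux and sulA so SOS filamentation is blocked; test concentration not given here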
[17] = small-molecule microarray binders of probe aLefty2, primary screen, biochemical, biotinylated probe, 635/667 nm fluorescence (AID 1094); settings: higher = more signal;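 further: score merges spot fluorescence near 667 nm with spot signal-to-noise ratio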
[18] = tested on: Noggin (protein binding on small-molecule microarray); test: Noggin binders on small-molecule microarray, primary screen, biochemical, 635/667 nm fluorescence (AID 1095); settings: 635 nm fluorescence, higher = more signal;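 further: score merges 667 nm feature fluorescence with signal to noise over triplicate slides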
[19] = molecular target: Neurogenic locus notch homolog protein 3 (Homo sapiens) (UniProt Q9UM47); test: NOTCH3 binders on small-molecule microarray, primary screen, biochemical, 635/667 nm fluorescence (AID 1096); settings: NOTCH3 binding, 635 nm fluorescence, higher = more signal
[20] = small-molecule microarray binders of probe aEGFR, primary screen, biochemical, biotinylated probe, 635/667 nm fluorescence (AID 1097); settings: higher = more signal;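 further: probe is a biotinylated anti-EGFR antibody binding compounds printed on slides; score combines fluorescence near 667 nm and signal to noise of each spot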

Pro-neuregulin-1, membrane-bound isoform (Homo sapiens), sequence (Q02297 whole entry, looked up, the tested form may be a part, canonical isoform): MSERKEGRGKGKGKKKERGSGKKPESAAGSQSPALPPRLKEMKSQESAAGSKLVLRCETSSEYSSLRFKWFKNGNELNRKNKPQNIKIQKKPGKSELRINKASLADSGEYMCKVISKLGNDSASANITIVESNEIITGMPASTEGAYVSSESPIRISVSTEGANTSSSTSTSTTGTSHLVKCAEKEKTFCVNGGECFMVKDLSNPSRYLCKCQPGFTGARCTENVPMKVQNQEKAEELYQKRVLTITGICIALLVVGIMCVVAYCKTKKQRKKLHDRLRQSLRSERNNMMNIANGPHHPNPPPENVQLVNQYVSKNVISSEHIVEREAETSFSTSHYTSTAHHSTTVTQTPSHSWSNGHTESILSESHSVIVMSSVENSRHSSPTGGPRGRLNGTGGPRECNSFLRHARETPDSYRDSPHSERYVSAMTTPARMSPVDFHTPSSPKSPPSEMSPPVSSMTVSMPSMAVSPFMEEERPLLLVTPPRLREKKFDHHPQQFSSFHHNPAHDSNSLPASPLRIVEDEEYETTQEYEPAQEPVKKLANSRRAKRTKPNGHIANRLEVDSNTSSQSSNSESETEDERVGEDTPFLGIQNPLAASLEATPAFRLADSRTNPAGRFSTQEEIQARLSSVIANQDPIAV
Torsin-1A-interacting protein 2 (Homo sapiens), sequence (Q8NFQ8 whole entry, looked up): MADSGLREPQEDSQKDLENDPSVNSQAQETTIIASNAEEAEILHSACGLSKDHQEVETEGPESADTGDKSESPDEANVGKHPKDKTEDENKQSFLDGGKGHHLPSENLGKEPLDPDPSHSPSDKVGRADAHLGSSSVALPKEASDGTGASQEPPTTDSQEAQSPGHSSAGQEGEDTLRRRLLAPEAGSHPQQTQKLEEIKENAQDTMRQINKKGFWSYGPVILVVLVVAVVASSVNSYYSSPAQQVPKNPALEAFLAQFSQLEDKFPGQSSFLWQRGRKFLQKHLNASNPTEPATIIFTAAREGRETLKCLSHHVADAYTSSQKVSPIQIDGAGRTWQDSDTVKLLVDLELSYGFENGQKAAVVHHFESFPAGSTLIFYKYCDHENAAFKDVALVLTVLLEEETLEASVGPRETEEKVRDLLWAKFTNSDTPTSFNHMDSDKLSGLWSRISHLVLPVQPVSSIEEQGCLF
Neurogenic locus notch homolog protein 3 (Homo sapiens), sequence (Q9UM47 whole entry, looked up): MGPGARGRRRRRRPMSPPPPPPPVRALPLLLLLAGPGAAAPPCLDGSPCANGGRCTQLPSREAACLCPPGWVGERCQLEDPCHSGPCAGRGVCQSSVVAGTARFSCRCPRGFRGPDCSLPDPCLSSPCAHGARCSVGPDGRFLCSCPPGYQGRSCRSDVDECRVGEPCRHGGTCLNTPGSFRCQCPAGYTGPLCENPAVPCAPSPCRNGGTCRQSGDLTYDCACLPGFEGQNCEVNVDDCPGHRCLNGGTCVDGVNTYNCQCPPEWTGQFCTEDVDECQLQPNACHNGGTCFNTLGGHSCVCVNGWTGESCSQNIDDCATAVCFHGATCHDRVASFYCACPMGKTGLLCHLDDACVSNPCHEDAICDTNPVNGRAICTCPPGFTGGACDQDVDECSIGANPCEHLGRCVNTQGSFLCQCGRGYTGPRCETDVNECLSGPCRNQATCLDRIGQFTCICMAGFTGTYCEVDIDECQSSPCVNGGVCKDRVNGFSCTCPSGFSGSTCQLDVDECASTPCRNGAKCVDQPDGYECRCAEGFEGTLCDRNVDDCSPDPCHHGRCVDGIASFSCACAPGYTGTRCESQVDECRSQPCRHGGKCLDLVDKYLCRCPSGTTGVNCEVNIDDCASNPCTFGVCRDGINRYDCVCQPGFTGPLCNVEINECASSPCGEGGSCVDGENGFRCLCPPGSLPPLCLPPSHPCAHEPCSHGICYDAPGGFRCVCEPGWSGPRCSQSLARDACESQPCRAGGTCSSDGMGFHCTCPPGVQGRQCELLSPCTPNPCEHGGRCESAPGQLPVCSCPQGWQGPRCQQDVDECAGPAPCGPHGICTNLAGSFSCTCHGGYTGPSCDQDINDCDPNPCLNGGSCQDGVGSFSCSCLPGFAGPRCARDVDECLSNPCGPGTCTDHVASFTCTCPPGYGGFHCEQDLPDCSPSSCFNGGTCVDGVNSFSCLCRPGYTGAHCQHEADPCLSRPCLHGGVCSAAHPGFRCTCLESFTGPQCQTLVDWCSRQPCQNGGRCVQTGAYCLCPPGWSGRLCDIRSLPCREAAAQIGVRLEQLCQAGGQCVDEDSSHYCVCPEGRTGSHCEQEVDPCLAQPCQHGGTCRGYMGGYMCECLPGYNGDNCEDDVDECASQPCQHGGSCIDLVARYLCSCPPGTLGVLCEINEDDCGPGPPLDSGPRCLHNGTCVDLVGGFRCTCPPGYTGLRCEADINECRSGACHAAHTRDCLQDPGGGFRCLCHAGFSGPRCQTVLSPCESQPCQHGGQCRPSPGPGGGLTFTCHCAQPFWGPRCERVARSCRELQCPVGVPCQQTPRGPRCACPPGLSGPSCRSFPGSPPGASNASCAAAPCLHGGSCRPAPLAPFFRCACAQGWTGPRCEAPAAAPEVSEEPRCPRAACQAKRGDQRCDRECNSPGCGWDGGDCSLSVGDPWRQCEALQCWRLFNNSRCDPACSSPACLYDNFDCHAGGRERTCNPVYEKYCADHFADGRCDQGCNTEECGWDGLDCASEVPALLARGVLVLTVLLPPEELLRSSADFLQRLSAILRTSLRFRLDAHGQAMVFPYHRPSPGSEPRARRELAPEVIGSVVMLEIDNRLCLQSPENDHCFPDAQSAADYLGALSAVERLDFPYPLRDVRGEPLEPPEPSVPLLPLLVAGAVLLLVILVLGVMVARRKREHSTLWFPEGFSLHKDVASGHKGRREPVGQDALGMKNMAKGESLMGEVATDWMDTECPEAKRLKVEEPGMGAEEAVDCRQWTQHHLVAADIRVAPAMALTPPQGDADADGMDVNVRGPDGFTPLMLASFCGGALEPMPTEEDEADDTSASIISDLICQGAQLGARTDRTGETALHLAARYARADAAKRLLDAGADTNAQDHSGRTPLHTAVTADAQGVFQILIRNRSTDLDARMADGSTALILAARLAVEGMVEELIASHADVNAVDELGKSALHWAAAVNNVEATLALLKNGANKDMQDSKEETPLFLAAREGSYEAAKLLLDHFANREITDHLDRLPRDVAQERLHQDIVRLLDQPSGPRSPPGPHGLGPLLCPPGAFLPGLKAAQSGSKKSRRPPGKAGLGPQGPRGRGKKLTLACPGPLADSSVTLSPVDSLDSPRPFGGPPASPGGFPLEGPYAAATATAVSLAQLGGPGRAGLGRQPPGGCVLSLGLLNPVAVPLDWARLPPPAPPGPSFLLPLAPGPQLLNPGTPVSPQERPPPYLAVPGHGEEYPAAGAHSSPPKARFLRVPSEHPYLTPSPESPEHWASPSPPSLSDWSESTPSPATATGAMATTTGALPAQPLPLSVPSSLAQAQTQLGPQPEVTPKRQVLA

Row | SMILES | composite z-score [1] | composite z-score [2] | composite z-score [3] | composite z-score [4] | composite z-score [5] | composite z-score [6] | composite z-score [7] | z-score [8] | composite z-score [9] | composite z-score [10] | composite z-score [11] | z-score [12] | z-score [13] | z-score [14] | composite z-score [15] | z-score [16] | composite z-score [17] | composite z-score [18] | composite z-score [19] | composite z-score [20]
1 | O=C1C2=CC[C@H]3C(=O)N(c4ccc(F)cc4F)C(=O)[C@H]3[C@H]2[C@H](O)[C@@H]2O[C@H]12 | -0.598 | 0.45 | -0.116 | 0.37 | 0.291 | -0.0808 | 0.0508 | 0.264 (inactive) | 1.14 | -0.0994 | 0.137 | -0.892 (inactive) | 0.151 (inactive) | 0.0688 (inactive) | -0.034 | 0.601 (inactive) | -0.124 | 0.526 | 0.634 | -0.0967
2 | CC(C)CON=C1C[C@@H](O)[C@@H](O)[C@@H]2[C@@H]3C(=O)N([C@@H](C)c4ccccc4)C(=O)[C@@H]3CC[C@@H]12 | 0.083 | 0.114 | -0.145 | 0.107 | 0.309 | -0.104 | -0.546 | 0.431 (inactive) | 0.624 | 0.0373 | -0.413 | 0.281 (inactive) | 0.603 (inactive) | -0.188 (inactive) | 0.246 | 0.3 (inactive) | 0.224 | 0.347 | 0.114 | -0.0286
3 | CO[C@H]1COC(=O)[C@H](CCSC)NC(=O)CC=C[C@@H](C)[C@H](OC)COC(=O)[C@@H](OCc2ccccc2)C=C[C@@H]1C | -0.459 | 0.633 | -0.188 | 0.227 | 0.133 | -0.388 | 0.597 | 0.306 (inactive) | -0.276 | -0.134 | 1.56 | -0.772 (inactive) | -0.282 (inactive) | -1.65 (inactive) | -1.05 | -0.317 (inactive) | -0.0131 | 1.39 | 0.472 | -0.0531
4 | COC(=O)[C@H](C)NC(=O)CCC1CC(OC(=O)NCCc2ccc(F)cc2)CC2(CCCC(COC(=O)NCC3CCCCC3)O2)O1 (stereo not given in full) | -0.429 | 0.437 | -0.116 | 0.605 | 1.32 | 0.618 | 1.06 | 0.617 (inactive) | 0.486 | -0.143 | 1.49 | -0.797 (inactive) | -0.781 (inactive) | 0.689 (inactive) | 2.16 | -0.718 (inactive) | -0.139 | 0.883 | 1.06 | 0.0207
5 | CON=C1c2cc(OC)ccc2O[C@H](c2cccc(OC)c2)[C@H]1O | -0.289 | 0.707 | -0.0473 | 0.492 | 0.385 | 0.247 | 0.945 | 5.9 (inactive) | 0.583 | 0.0053 | -0.0242 | -0.976 (inactive) | -3 (inactive) | -1.75 (inactive) | 0.365 | 0.792 (inactive) | -0.0515 | 0.588 | 0.684 | 0.0242
